# Experimental data as given in ChEMBL document CHEMBL1157539, “Thousands of chemical starting points for antimalarial lead identification” (Nature, 2010).
# Columns and labels:
# Format in all cases: functional
# Plasmodium falciparum [1] = experiment: GSK_TCMDC: Inhibition of Plasmodium falciparum 3D7 in whole red blood cells, using parasite LDH activity as an index of growth. Test compounds present at 2uM
# Plasmodium falciparum [2] = experiment: GSK_TCMDC: Inhibition of Plasmodium falciparum Dd2 in whole red blood cells, using parasite LDH activity as an index of growth. Test compounds present at 2uM
# HepG2 = experiment: GSK_TCMDC: Percent inhibition of human HepG2 cell line. Test compounds present at 10uM.
Structure (SMILES),Inhibition (Plasmodium falciparum [1]),Inhibition (Plasmodium falciparum [2]),Inhibition (HepG2)
COc1cccc(C(=O)NCCc2cccc(Cl)c2)c1OCc1ccccc1,85%,0%,0%
CCCCCCNC[C@@H](O)[C@H](Cc1ccccc1)NC(=O)c1cc(NCC)cc(N2CCCCS2(=O)=O)c1.Cl,100%,98%,5%
O=C(O)C(F)(F)F.c1ccc(-n2ncc(CNCc3ccc(-c4cccc(-c5nc6ccccc6[nH]5)c4)cc3)n2)cc1,94%,9%,21%
CC(Cc1ccc(OCCN2CCN(c3cccc(Cl)c3)CC2)cc1)NCC(O)c1cccc(C(F)(F)F)c1.Cl (stereo unspecified),99%,98%,100%
O=C(NCCCN1CCC(Cc2ccccc2)CC1)c1cc2c(Cl)nc3ccccc3c2s1,98%,40%,22%
CN1CCN(c2ccnc3ccc(NC(=O)Cc4ccc5ccccc5c4)cc23)CC1,100%,89%,6%
COc1ccc(CN(C)CCCCc2ccc(NC(=O)COc3cccc4sc5ccccc5c(=O)c34)cc2)cc1OC.O=C(O)C(=O)O,100%,84%,26%
CN(C)CCN1CCN(Cc2ccc(-c3cccc(-c4nc5ccccc5[nH]4)c3)cc2)CC1.O=C(O)C(F)(F)F,100%,100%,25%
C/C=C/COc1ccc2ccccc2c1CNCCCCCCCCNCc1c(OC/C=C/C)ccc2ccccc12.CS(=O)(=O)O.O,87%,86%,100%
COc1ccccc1C1CCN(C2CCC(NC(=O)/C=C/c3ccc4c(c3)OC(F)(F)O4)CC2)CC1 (stereo unspecified),98%,31%,52%
CN1CCN(CC(=O)Nc2cccc(-c3cccc(-c4nc5ccccc5[nH]4)c3)c2)CC1,90%,27%,11%
Cc1nnc(N2C(=N)SC(=Cc3ccc(-c4ccc(OC(F)(F)F)cc4)o3)C2=O)s1,85%,58%,37%
COc1ccc(NC(=O)c2ccc(Br)c(C)c2)cc1N1CCN(CCCCc2ccccc2)CC1.O=C(O)C(=O)O,88%,17%,29%
CC(Cc1ccc(OCC(=O)NCC2CCN(CCc3cccc(Cl)c3)CC2)cc1)NCCc1cccc(Cl)c1.Cl (stereo unspecified),96%,85%,100%
COc1ccc2ncc(Cl)c(N3CCC(CCNCc4ccc5c(n4)NC(=O)CS5)CC3)c2c1.Cl,89%,82%,33%
CC1(C)N=C(N)N=C(N)N1c1cccc(Cl)c1.Cl,96%,96%,69%
O=C(Cc1c[nH]cn1)Nc1cccc(-c2ccc(-c3nc4cc(F)ccc4[nH]3)s2)c1,100%,94%,4%
NCc1ccc(CNCc2cccc(-c3cccc(-c4nc5ccccc5[nH]4)c3)c2)cc1.O=C(O)C(F)(F)F,100%,11%,7%
C=CCn1c(C)cc(C(=O)COc2ccc(S(=O)(=O)N3CCOCC3)cc2[N+](=O)[O-])c1C,94%,5%,0%
O=C(/C=C/c1ccc(C(F)(F)F)cc1)NCCCCCN1CCC(c2c[nH]c3ccccc23)CC1,100%,22%,96%
CCc1nc2c(N)nc(N)nc2nc1-c1ccc(OC)cc1,86%,0%,44%
CN1CCN(Cc2cccc(-c3ccc4c(Nc5ccc(Oc6cccnc6)cc5)ccnc4c3)c2)CC1,100%,100%,15%
COc1ccc2nccc([C@@H](O)CN3CCC(NC(=O)[C@@H]4Cc5ccccc5CN4C(=O)OC(C)(C)C)CC3)c2c1,92%,61%,15%
CC1CN(CCCn2c3ccccc3c3ccc(C(=O)CCCN(C)C)cc32)CC(C)N1.Cl (stereo unspecified),100%,6%,26%
CN(C)CC1c2[nH]c3ccccc3c2CCN1C(=O)Nc1ccc(Cl)c(Cl)c1.Cl (stereo unspecified),90%,32%,99%
Cc1onc(-c2c(Cl)cccc2Cl)c1C(=O)N1CCc2cc3nccc(N4CCN5CCC[C@H]5C4)c3cc21,100%,58%,3%
CNC(=O)c1ccccc1Nc1nc(Nc2ccc(N3CCOCC3)cc2)ncc1Cl.Cl,97%,97%,75%
